# A selection: hits, their analogues and other compounds. The true share with any hit is near 0.96%.
# Fluorescein autfl: fluorescein region autofluorescence | Compound autofluorescence, 480/540 nm, fluorescein-equivalent; hits give high values | 59,000 tested, 0.91% active | max fluorescein-equivalent concentration, M; in the data active means max fluorescein-equivalent concentration above about 10 nM; inconclusive means between about 1.1 nM and that limit
#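 First, buffer (100 mM Tris, pH 8.0) dispensed; second, compounds and fluorescein standards pinned in; third, 15 min room-temperature incubation; finally, imaging at ex 480 nm/em 540 nm. Fluorescence normalized against the six-point fluorescein curve.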
# Rhodamine autofl: compound autofluorescence in rhodamine spectral region; 59,000 tested, 0.05% active; Rhodamine-region fluorescence, 547/598 nm, Tris buffer; hits give high values; max dye-equivalent concentration, M; in the data active means max dye-equivalent concentration above about 11 nM; inconclusive means between about 1.1 nM and that limit
#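 qHTS spectral profiling of compounds without any target or enzyme present, in pH 8.0 Tris buffer; plates were read after a 15-minute room-temperature incubation using the rhodamine-region filter set.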
# A488 fluor: compound autofluorescence in A488 spectral region; max dye equivalency, M; 59,000 tested, 0.1% active; compound autofluorescence, A488 spectral region, dye equivalency; Compound Type: qHTS ECL - MLSMR
#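 Autofluorescence read at ex 480/em 540 nm after 15 min RT in 100 mM Tris pH 8.0; compound signal normalized to A488 standard series on each plate, reported as dye-equivalent concentration at each test concentration.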
# A647 fluor: compound autofluorescence in A647 spectral region; Compound fluorescence, A647 channel (570/671 nm), Tris buffer; max dye-equivalent concentration, M; 59,000 tested, under 10 active; AID 592;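 further: values scaled relative to a standard on each plate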
#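 Fluorescence read (570 nm ex, 671 nm em) after 15 min RT incubation of compounds in 100 mM Tris buffer, pH 8.0; values expressed as dye-equivalent concentration against a six-point A647 standard series on each plate.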
# Texas Red fluor: compound fluoresces in the Texas Red spectral region | Compound fluorescence, Texas Red channel, 547/618 nm; hits give high values | max dye-equivalent concentration, M | 59,000 tested, 0.06% active | AID 587; in the data active means max dye-equivalent concentration above about 10 nM; inconclusive means between about 1.1 nM and that limit
#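 Compound titrations in 100 mM Tris pH 8.0 were incubated 15 min at room temperature and read at 547 nm excitation / 618 nm emission. Texas Red six-point standard curve on each plate converted fluorescence to dye-equivalent concentration.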
# Resorufin autofl: compound fluoresces in the resorufin spectral region | AID 588 | max dye-equivalent concentration, M | 59,000 tested, 0.04% active | Compound fluorescence, resorufin region 547/598 nm, buffer; hits give high values
#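 Tris 100 mM pH 8.0; compound added, 15 min RT; CCD imager read, ex 547 nm/em 598 nm; signal normalized to resorufin standard curve (six concentrations per plate) as dye-equivalent concentration.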
# Active calls of the source: *; i = inactive; ? = inconclusive; ! = not active in a repeat. Unless noted, how the calls were made is not given here.
SMILES,Fluorescein autfl,Rhodamine autofl,A488 fluor,A647 fluor,Texas Red fluor,Resorufin autofl
CC[C@@H](CO)NC(=O)[C@@H]1C=C2c3cccc4c3c(cn4C)C[C@H]2N(C)C1,4.8e-08M*,i,?,1e-09,i,i
N[C@H](Cc1ccc2oc3cc(=O)c4ccccc4c-3nc2c1)C(=O)O,8.5e-07M*,1.2e-08M*,3.9e-08M*,1.1e-08,4.7e-08M*,?
CN1CCC2(CC1)CCN(C(=O)Oc1ccccc1)CC2,i,i,i,1e-09,i,i
COc1cccc2c1C(=O)c1c(O)c3c(c(O)c1C2=O)C[C@](O)(/C(C)=N\O)C[C@@H]3O[C@H]1C[C@H](N)[C@@H](O)[C@H](C)O1,7.6e-08M*,3e-08M*,?,1e-09,1.9e-08M*,1.7e-08M*
N[C@H](Cn1oc(=O)[nH]c1=O)C(=O)O,?,i,i,5.2e-08,i,i
CN1C[C@@H](CS(=O)(=O)N(C)C)C[C@H]2c3cccc4c3c(cn4C)C[C@@H]21,1.9e-08M*,i,i,1e-09,?,i
O=C(Nc1ccccc1)N1CCCC2(CCN(C(=O)Oc3ccccc3)CC2)C1,i,i,i,1e-09,i,i
O=C(O)[C@H]1[O][Sb][O][C@@H](C(=O)O)C1O (stereo partly drawn),i,i,i,1e-09,i,i
CN1C[C@H](C(=O)N[C@@]2(C)O[C@@]3(O)[C@H]4CCCN4C(=O)[C@@H](Cc4ccccc4)N3C2=O)C=C2c3cccc4[nH]cc(c34)C[C@@H]21,1.8e-08M*,i,i,3.1e-08,i,i
CCn1nc(-c2ccccc2)nc2c(=O)n(C)c(=O)nc1-2,1.8e-07M*,i,1.1e-08M*,1.9e-08,i,i
CCOC(=O)c1ccc(NC(=O)c2c(O)[nH]c(=O)[nH]c2=O)cc1,4.1e-05M*,?,2.3e-06M*,1e-09,?,i
Cn1c(=O)c2nncnc2n(C)c1=O,1.1e-08M*,i,i,6.9e-09,i,i
COCCOC(=O)c1c(N)n(Cc2ccco2)c2nc3ccccc3nc12,4.3e-08M*,i,?,1e-09,i,i
CC(C)OC(=O)c1c(N)n(Cc2ccco2)c2nc3ccccc3nc12,3.6e-08M*,i,?,3.5e-08,i,i
CN1C[C@H](CO)C=C2c3cccc4[nH]cc(c34)C[C@@H]21,2.7e-08M*,i,i,2.9e-09,i,i
N[C@@H](Cc1cc(Br)c(O)c(Br)c1)C(=O)O,i,i,i,1e-09,i,i
Cc1cccc(-n2c(O)c(C=NCCCN3CCOCC3)c(=O)[nH]c2=O)c1C,i,i,i,1e-09,i,i
CC(C)[C@@]1(NC(=O)[C@@H]2C=C3c4cccc5[nH]cc(c45)C[C@@H]3N(C)C2)O[C@]2(O)[C@H]3CCCN3C(=O)[C@H](Cc3ccccc3)N2C1=O,2.9e-08M*,i,?,1.7e-09,i,i
O=c1[nH]oc2c1CCNC2,i,i,i,7.1e-09,?,i
CCN(CC)C(=O)N[C@@H]1C=C2c3cccc4[nH]cc(c34)C[C@@H]2N(C)C1,1.3e-08M*!,i,i,1e-09,?,i
C[C@@H]1CCC/C=C\[C@H]2C[C@H](O)C[C@@H]2[C@H](O)/C=C\C(=O)O1,i,i,i,1e-09,i,i
CC(C)[C@@]1(NC(=O)[C@H]2C[C@H]3c4cccc5[nH]cc(c45)C[C@@H]3N(C)C2)O[C@]2(O)[C@H]3CCCN3C(=O)[C@H](Cc3ccccc3)N2C1=O,?,i,i,2.5e-08,i,i
CCC(=NCCO)c1c(O)n(-c2ccc(Cl)cc2)c(=O)[nH]c1=O,i,i,i,3e-09,i,i
CN1C[C@H](CNC(=O)OCc2ccccc2)C[C@@H]2c3cccc4c3c(cn4C)C[C@H]21,4.7e-08M*,i,?,3.3e-08,i,i
COc1ccc(Cn2c(N)c(C(=O)NCc3ccco3)c3nc4ccccc4nc32)cc1OC,?,i,i,1.4e-08,i,i
SMILES,Fluorescein autfl,Rhodamine autofl,A488 fluor,A647 fluor,Texas Red fluor,Resorufin autofl
CN1CC=C2C(C#N)=C(N)C(C#N)(C#N)C(c3ccncc3)C2C1 (stereo not drawn),4.2e-08M*,i,?,1e-09,?,i
C[C@@H](CO)NC(=O)[C@H]1C=C2c3cccc4[nH]cc(c34)C[C@H]2N(C)C1,?,i,i,1e-09,i,i
CC[C@H](CO)NC(=O)[C@H]1C=C2c3cccc4[nH]cc(c34)C[C@@H]2N(C)C1,2.1e-08M*,i,i,1.8e-09,i,i
CCC(=NC1CCN(Cc2ccccc2)CC1)c1c(O)[nH]c(=O)[nH]c1=O,i,i,i,1e-09,i,i
COCCOC(=O)c1c(N)n(Cc2ccc(OC)cc2)c2nc3ccccc3nc12,i,i,i,4.9e-09,?,i
N[C@@H](CSC1c2ccccc2-c2ccccc21)C(=O)O,i,i,i,1e-09,i,i
O=C(O)CNC(=O)c1ccc([As](=O)(O)O)cc1,?,i,i,2.6e-08,i,i
